Compounds without any hit were thinned out: in the full panel of roughly 79,000, 15% have a hit. Values without a mark were called inactive. Calls of active or inactive are those of the source. Cut-off read from the data, not from the text of the source: active = growth inhibition above about 70%; inactive = the rest.

Experiment [1] is described as follows: NCI Yeast Anticancer Drug Screen. Data for the rad50 strain (AID 155).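 Note: 0% = growth of vehicle-only cultures of the same strain.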 Particulars: S. cerevisiae rad50 strain growth inhibition, stronger effect = higher value. The essentials: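 Relative growth inhibition (compound vs vehicle) was measured in yeast with a defined repair-gene alteration.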
The nature of experiment [2]: NCI Yeast Anticancer Drug Screen. Data for the mec2-1 strain (AID 157). Particulars: S. cerevisiae mec2-1 strain, stronger effect = higher value. A digest of the protocol: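 Cells of the genetically defined mec2-1 yeast strain are incubated with test compound. Inhibition of growth is calculated against vehicle-treated controls.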
Experiment [3] can be described thus: NCI Yeast Anticancer Drug Screen. Data for the sgs1 mgt1 strain (AID 161).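 Note: 0% = growth of cultures given vehicle only.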 Particulars: S. cerevisiae sgs1 mgt1 strain, stronger effect = higher value. A digest of the protocol: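 Test agents were incubated with a DNA-repair-mutant yeast strain. Growth was then read and compared against vehicle-treated controls.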
The nature of experiment [4]: NCI Yeast Anticancer Drug Screen. Data for the cln2 rad14 strain (AID 165).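 Note: 0% = growth equal to vehicle treated cultures.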 To be noted: S. cerevisiae cln2 rad14 strain, stronger effect = higher value. A digest of the protocol:
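The screen exposed genetically defined yeast (cln2 rad14) to test compounds and scored growth inhibition relative to vehicle-treated controls.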

Experiment [5] can be described thus: NCI Yeast Anticancer Drug Screen. Data for the bub3 strain (AID 167). Particulars: S. cerevisiae bub3 mutant strain, stronger effect = higher value. The essentials: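 Screening used yeast with an engineered genetic alteration affecting cell cycle control. Compound-exposed cultures were compared with vehicle cultures, and reduced growth was taken as inhibition.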
Experiment [6] in a line: NCI Yeast Anticancer Drug Screen. Data for the mlh1 rad18 strain (AID 175). Particulars: S. cerevisiae mlh1 rad18 strain growth inhibition, stronger effect = higher value. A digest of the protocol: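 Compound-treated yeast growth, normalised to vehicle controls. Strain bears defined DNA repair mutations.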
Where [7] appears, read: at 5.0 µM (retest, dose inferred, filed as 0.5).
Where [8] appears, read: at 50.0 µM (retest, dose inferred, filed as 5.0).

Turning to `O=C(O/N=C1/CCC/C1=C\c1ccccc1)c1ccccc1`, the growth inhibition in experiment [1] (setting [7]) is 33%; in experiment [1] (setting [8]) it was 97% (active); in experiment [1] (at 50.0 µM), 96.5% (active); in experiment [2] (setting [7]), 46%; in experiment [2] (setting [8]), 99% (active); in experiment [2] (at 50.0 µM), 98.2% (active). In addition, the growth inhibition in experiment [3] (setting [7]) is 78% (active); in experiment [3] (setting [8]), 99% (active); in experiment [3] (at 50.0 µM), 98.8% (active); in experiment [4] (setting [7]) it was 25%; in experiment [4] (setting [8]), 98% (active); in experiment [4] (at 50.0 µM), 97% (active). In addition, the growth inhibition in experiment [5] (setting [7]) was 15%; in experiment [5] (setting [8]) it was 99% (active); in experiment [5] (at 50.0 µM), 96.3% (active); in experiment [6] (setting [7]), 57%; in experiment [6] (setting [8]), 98% (active); in experiment [6] (at 50.0 µM) it was 98.3% (active).

Turning to `CSc1ccc2c(c1)S[S@@](=O)N2`, the growth inhibition in experiment [1] (setting [7]) was -5%; in experiment [1] (setting [8]) it was 55%; in experiment [1] (at 50.0 µM), 35.9%; in experiment [2] (setting [7]), -11%; in experiment [2] (setting [8]) it was 61%; in experiment [2] (at 50.0 µM) it was 1.45%. Further, the growth inhibition is 9% in experiment [3] (setting [7]); 34% in experiment [3] (setting [8]); 56.6% in experiment [3] (at 50.0 µM); -16% in experiment [4] (setting [7]); 33% in experiment [4] (setting [8]); 18.3% in experiment [4] (at 50.0 µM). Besides, the growth inhibition was 5% in experiment [5] (setting [7]); 96% (active) in experiment [5] (setting [8]); 51.4% in experiment [5] (at 50.0 µM); -3% in experiment [6] (setting [7]); 38% in experiment [6] (setting [8]); 62.5% in experiment [6] (at 50.0 µM).

With `C/C(Cl)=N\OC(=O)Nc1ccc(C)cc1`, the growth inhibition in experiment [1] (setting [7]) is 4%; in experiment [1] (setting [8]) it was 99% (active); in experiment [1] (at 50.0 µM), 55.6%; in experiment [2] (setting [7]) it was -2%; in experiment [2] (setting [8]) it was 99% (active); in experiment [2] (at 50.0 µM), 79.5% (active). Also, the growth inhibition is -26% in experiment [3] (setting [7]); 91% (active) in experiment [3] (setting [8]); 74.5% (active) in experiment [3] (at 50.0 µM); 4% in experiment [4] (setting [7]); 86% (active) in experiment [4] (setting [8]); 53.6% in experiment [4] (at 50.0 µM). The growth inhibition in experiment [5] (setting [7]) is 11%; in experiment [5] (setting [8]), 98% (active); in experiment [5] (at 50.0 µM), 74% (active); in experiment [6] (setting [7]), -3%; in experiment [6] (setting [8]), 96% (active); in experiment [6] (at 50.0 µM) it was 60.4%.

`Cc1ccc(S(=O)(=O)N2CCN3C(=O)c4ccccc4C32c2ccc(F)cc2)cc1` (stereo not given): the growth inhibition in experiment [1] (setting [7]) was 20%; in experiment [1] (setting [8]), 95% (active); in experiment [1] (at 50.0 µM), 31.8%; in experiment [2] (setting [7]), 17%; in experiment [2] (setting [8]), 96% (active); in experiment [2] (at 50.0 µM) it was 26.3%. Besides, the growth inhibition in experiment [3] (setting [7]) was 88% (active); in experiment [3] (setting [8]) it was 99% (active); in experiment [3] (at 50.0 µM), 63.2%; in experiment [4] (setting [7]) it was 28%; in experiment [4] (setting [8]), 98% (active); in experiment [4] (at 50.0 µM), 22.9%. The growth inhibition was 37% in experiment [5] (setting [7]); 98% (active) in experiment [5] (setting [8]); 50.7% in experiment [5] (at 50.0 µM); 30% in experiment [6] (setting [7]); 96% (active) in experiment [6] (setting [8]); 29.2% in experiment [6] (at 50.0 µM).

With `O=C(O)C(O)C(O)C(O)C(O)c1nc2ccccc2s1` (stereo not given), the growth inhibition in experiment [1] (setting [7]) was 13%; in experiment [1] (setting [8]), 98% (active); in experiment [1] (at 50.0 µM), 98.6% (active); in experiment [2] (setting [7]) it was 13%; in experiment [2] (setting [8]) it was 99% (active); in experiment [2] (at 50.0 µM), 98.7% (active). Also, the growth inhibition in experiment [3] (setting [7]) was 12%; in experiment [3] (setting [8]), 96% (active); in experiment [3] (at 50.0 µM) it was 90.5% (active); in experiment [4] (setting [7]), 1%; in experiment [4] (setting [8]) it was 95% (active); in experiment [4] (at 50.0 µM), 73.7% (active). Also, the growth inhibition in experiment [5] (setting [7]) is 8%; in experiment [5] (setting [8]), 99% (active); in experiment [5] (at 50.0 µM), 99% (active); in experiment [6] (setting [7]), 9%; in experiment [6] (setting [8]), 97% (active); in experiment [6] (at 50.0 µM) it was 99% (active).

With `[Cl][Pt+2]([Cl])([Cl])[Cl].[NH-]CC1(C[NH-])CCCC1`, the growth inhibition in experiment [1] (setting [7]) is 86% (active); in experiment [1] (setting [8]) it was 99% (active); in experiment [1] (at 50.0 µM) it was 90.2% (active); in experiment [2] (setting [7]), 68%; in experiment [2] (setting [8]) it was 99% (active); in experiment [2] (at 50.0 µM), 90.8% (active). The growth inhibition in experiment [3] (setting [7]) was 62%; in experiment [3] (setting [8]) it was 86% (active); in experiment [3] (at 50.0 µM) it was 90.3% (active); in experiment [4] (setting [7]) it was 57%; in experiment [4] (setting [8]), 81% (active); in experiment [4] (at 50.0 µM) it was 86% (active). Further, the growth inhibition in experiment [5] (setting [7]) is 61%; in experiment [5] (setting [8]), 88% (active); in experiment [5] (at 50.0 µM) it was 93% (active); in experiment [6] (setting [7]), 56%; in experiment [6] (setting [8]), 98% (active); in experiment [6] (at 50.0 µM) it was 83.5% (active).

For `CNC(=N)c1ccc(NC(=N)c2ccc(NC(=O)c3ccc(C(=O)Nc4ccc(C(=N)Nc5ccc(C(=N)NC)cc5)cc4)cc3)cc2)cc1`, the growth inhibition was 74% (active) in experiment [1] (setting [7]); 54% in experiment [1] (setting [8]); 70.2% (active) in experiment [1] (at 50.0 µM); 81% (active) in experiment [2] (setting [7]); 57% in experiment [2] (setting [8]); 51% in experiment [2] (at 50.0 µM). For the same compound, the growth inhibition in experiment [3] (setting [7]) is 52%; in experiment [3] (setting [8]), 61%; in experiment [3] (at 50.0 µM), 53.8%; in experiment [4] (setting [7]) it was 47%; in experiment [4] (setting [8]), 42%; in experiment [4] (at 50.0 µM) it was 11.7%. The growth inhibition in experiment [5] (setting [7]) was 79% (active); in experiment [5] (setting [8]) it was 74% (active); in experiment [5] (at 50.0 µM), 46.6%; in experiment [6] (setting [7]), 87% (active); in experiment [6] (setting [8]), 69%; in experiment [6] (at 50.0 µM), 87.5% (active).

With `CC(C)N(C(=O)c1ccc(Cl)c(Cl)c1)C(C)C`, the growth inhibition in experiment [1] (setting [7]) is -15%; in experiment [1] (setting [8]), -14%; in experiment [1] (at 50.0 µM) it was -0.55%; in experiment [2] (setting [7]), -14%; in experiment [2] (setting [8]), 4%; in experiment [2] (at 50.0 µM) it was 10.8%. Also, the growth inhibition is -1% in experiment [3] (setting [7]); 0% in experiment [3] (setting [8]); 15.1% in experiment [3] (at 50.0 µM); 29% in experiment [4] (setting [7]); -26% in experiment [4] (setting [8]); 13.4% in experiment [4] (at 50.0 µM). The growth inhibition in experiment [5] (setting [7]) is 6%; in experiment [5] (setting [8]), -25%; in experiment [5] (at 50.0 µM) it was 9.2%; in experiment [6] (setting [7]) it was -12%; in experiment [6] (setting [8]) it was 0%; in experiment [6] (at 50.0 µM), -5.65%.

With `C(=N\Nc1ccc2ccccc2n1)/c1ccccn1.CC(=O)[O-].CC(=O)[O-].[Zn+2]`, the growth inhibition was -4% in experiment [1] (setting [7]); 2% in experiment [1] (setting [8]); 16.7% in experiment [1] (at 50.0 µM); 2% in experiment [2] (setting [7]); -2% in experiment [2] (setting [8]); 39.3% in experiment [2] (at 50.0 µM). The growth inhibition is -3% in experiment [3] (setting [7]); -3% in experiment [3] (setting [8]); 84.3% (active) in experiment [3] (at 50.0 µM); -3% in experiment [4] (setting [7]); 0% in experiment [4] (setting [8]); -19.6% in experiment [4] (at 50.0 µM). For the same compound, the growth inhibition in experiment [5] (setting [7]) was -1%; in experiment [5] (setting [8]), -1%; in experiment [5] (at 50.0 µM) it was 18.3%; in experiment [6] (setting [7]) it was 2%; in experiment [6] (setting [8]) it was 0%; in experiment [6] (at 50.0 µM), 57.4%.

As to `O=C(Nc1ccccc1-c1nn(C(=S)Nc2ccccc2)c(=S)n(C(=S)Nc2ccccc2)c1=O)C(F)(F)F`, the growth inhibition in experiment [1] (setting [7]) is 6%; in experiment [1] (setting [8]), 59%; in experiment [1] (at 50.0 µM) it was 47.1%; in experiment [2] (setting [7]) it was 2%; in experiment [2] (setting [8]) it was 87% (active); in experiment [2] (at 50.0 µM) it was 88.1% (active). Further, the growth inhibition in experiment [3] (setting [7]) is 10%; in experiment [3] (setting [8]), 77% (active); in experiment [3] (at 50.0 µM), 46.5%; in experiment [4] (setting [7]), 7%; in experiment [4] (setting [8]), 38%; in experiment [4] (at 50.0 µM) it was 17.2%. In addition, the growth inhibition in experiment [5] (setting [7]) was -41%; in experiment [5] (setting [8]) it was 50%; in experiment [5] (at 50.0 µM) it was 15.4%; in experiment [6] (setting [7]) it was 3%; in experiment [6] (setting [8]), 88% (active); in experiment [6] (at 50.0 µM), 81.5% (active).

For the origin of these results see PubChem BioAssay (NCI).
